Test [1] deals with Galanin receptor type 2 (Homo sapiens) (UniProt O43603). Kind of test: GALR2 antagonists, retest of hits, confirmation, cell-based (AID 866; in the data active = inhibition above about 27%;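 also: cells stimulated with galanin at about its EC80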). To be noted: GALR2-expressing cells, antagonist mode, at 4 µM, active compounds read high.
Test [2] can be described thus: inhibitors of NFAT-driven beta-lactamase reporter, confirmation, counter-screen for GALR2 antagonist project, CHO NFAT-bla cells, FRET readout (AID 867;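 active = inhibition above the mean inhibition across tested compounds plus 3 SD, cut at about 27% in these data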;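 also: 0% = 500 nM thapsigargin stimulated wells and 100% = unstimulated BSA only wells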). The note with it: thapsigargin-stimulated, at 4.2 µM, active compounds read high. Background: Counterscreens check selectivity or assay interference.
For test [3], the target named is Sphingosine 1-phosphate receptor 4 (Homo sapiens) (UniProt O95977). Kind of test: S1P4 receptor antagonists, human, confirmation, cell-based (AID 1524; in the data active = inhibition above about 30%). The note with it: S1P4-expressing cell line, antagonist mode, reporter read-out; at 4.98 µM; active compounds read high.
Sphingosine 1-phosphate receptor 4 (Homo sapiens), sequence (O95977 whole entry, looked up): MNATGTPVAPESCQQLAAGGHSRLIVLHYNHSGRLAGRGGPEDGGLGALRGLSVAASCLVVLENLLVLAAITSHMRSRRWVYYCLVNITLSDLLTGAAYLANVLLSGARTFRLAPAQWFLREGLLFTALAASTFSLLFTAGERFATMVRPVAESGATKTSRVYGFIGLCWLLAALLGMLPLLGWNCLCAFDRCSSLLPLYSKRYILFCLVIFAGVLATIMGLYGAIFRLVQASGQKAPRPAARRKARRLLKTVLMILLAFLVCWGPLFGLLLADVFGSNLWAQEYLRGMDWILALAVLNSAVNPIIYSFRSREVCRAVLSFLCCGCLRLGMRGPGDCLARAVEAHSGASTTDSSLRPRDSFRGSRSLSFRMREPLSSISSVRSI
The target of test [4] is Sphingosine 1-phosphate receptor 1 (Homo sapiens) (UniProt P21453). Kind of test: S1P1 receptor antagonists, human, counter-screen for S1P4 antagonist project, cell-based (AID 1564; in the data active = inhibition above about 40%;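 also: receptor stimulated with S1P near its EC80; 0% = agonist stimulated wells and 100% = vehicle only wells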). To be noted: cell-based S1P1 antagonist counterscreen, at 4.98 µM, active compounds read high.
For test [5], the target named is Receptor-interacting serine/threonine-protein kinase 2 (Homo sapiens) (UniProt O43353). The test is described as follows: NOD2-RIPK2 binding disruptors, retest, confirmation, fluorescence, CHO cells, BLA complementation, triplicate (AID 624370;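 active = mean inhibition across replicates above a set limit taken from the earlier primary screen, cut at about 21% in these data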;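 also: 0% = DMSO-only wells and the high end = clavulanate BLA-blocked wells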). The note with it: CCF4 FRET, at 4.98 µM, active compounds read high.
A short description of test [6]: beta-lactamase reporter inhibitors in CHO cells, confirmation, artefact control for NOD2-RIPK2 interaction inhibitor project, cell-based, CHO-K1 CMV-bla, CCF4 FRET, fluorescence (AID 624371;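 active = mean inhibition above the low-control mean inhibition plus three low-control SD, cut at about 11% in these data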;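 also: 0% = DMSO only wells and 100% = clavulanate high control wells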). The note with it: CCF4 FRET ratio, counterscreen, at 4.98 µM, active compounds read high.
In test [7] the target is Photoreceptor-specific nuclear receptor (Homo sapiens) (UniProt Q9Y5X4). The test is described as follows: NR2E3 agonists, confirmation, biochemical, TR-FRET (AID 2379; in the data active = activation above about 20%). To be noted: cell-free NR2E3 corepressor release, 5 h, at 3.98 µM, active compounds read high. In general terms: In TR-FRET formats the signal depends on donor and acceptor labels being close together.
For test [8], the target named is Protein-arginine deiminase type-4 (Homo sapiens) (UniProt Q9UM07). The test is described as follows: human PAD4 inhibitors, confirmation, biochemical, fluorescence polarization (AID 488796;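 active = mean inhibition across replicates above the hit cutoff set by the earlier primary screen, cut at about 15% in these data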;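 also: inhibitors block active-site labeling by the probe so polarization falls; 0% = PAD4 with probe and DMSO and 100% = probe without PAD4 enzyme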). The note with it: recombinant PAD4, RCA probe fluorescence polarization; at 6.36 µM; active compounds read high.
Protein-arginine deiminase type-4 (Homo sapiens), sequence (Q9UM07 whole entry, looked up): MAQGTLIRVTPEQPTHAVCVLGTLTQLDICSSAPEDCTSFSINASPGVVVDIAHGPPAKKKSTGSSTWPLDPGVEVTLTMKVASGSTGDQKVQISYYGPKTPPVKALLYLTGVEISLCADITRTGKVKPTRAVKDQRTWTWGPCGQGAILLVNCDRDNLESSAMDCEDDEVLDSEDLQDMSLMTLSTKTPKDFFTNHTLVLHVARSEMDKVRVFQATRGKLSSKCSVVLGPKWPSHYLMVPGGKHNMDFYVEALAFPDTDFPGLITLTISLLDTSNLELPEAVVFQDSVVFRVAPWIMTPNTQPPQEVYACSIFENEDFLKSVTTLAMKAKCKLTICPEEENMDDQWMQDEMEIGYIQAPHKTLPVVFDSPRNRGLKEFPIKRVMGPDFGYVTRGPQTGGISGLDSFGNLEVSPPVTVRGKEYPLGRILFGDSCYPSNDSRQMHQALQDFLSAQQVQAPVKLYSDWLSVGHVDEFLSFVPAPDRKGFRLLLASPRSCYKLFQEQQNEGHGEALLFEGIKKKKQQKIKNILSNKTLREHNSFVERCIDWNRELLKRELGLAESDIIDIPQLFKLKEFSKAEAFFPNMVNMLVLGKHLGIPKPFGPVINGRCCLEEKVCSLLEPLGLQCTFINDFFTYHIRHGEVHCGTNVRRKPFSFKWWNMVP
Test [9] addresses Peroxisome proliferator-activated receptor gamma (Homo sapiens) + Nuclear receptor corepressor 2 (Homo sapiens) (UniProt P37231+Q9Y618). The test is described as follows: agonists of PPARg-NCOR2 corepressor interaction, counter-screen for NR2E3 agonist project, biochemical, TR-FRET (AID 504787; in the data active = inhibition above about 20%;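 also: 0% = DMSO vehicle and 100% = wells without protein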). The note with it: TR-FRET PPARg-NCOR2 coregulator interaction, at 3.98 µM, active compounds read high.

The target in test [10] is Platelet-activating factor acetylhydrolase IB subunit alpha1 (Homo sapiens) (UniProt Q15102). Kind of test: PAFAH1B3 enzyme inhibitors, confirmation, biochemical, fluorescence polarization, human (AID 493032;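 active = average inhibition over triplicate runs above the hit cutoff set in the earlier primary screen, cut at about 25% in these data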;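 also: 0% = enzyme with DMSO and 100% = wells lacking PAFAH1B3 protein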). The note with it: recombinant PAFAH1B3, FP-Rh activity-based probe, at 3.39 µM, active compounds read high. A general note: Polarisation of emitted light reports the rotation of a fluorescent probe.
Platelet-activating factor acetylhydrolase IB subunit alpha1 (Homo sapiens), sequence (Q15102 whole entry, looked up): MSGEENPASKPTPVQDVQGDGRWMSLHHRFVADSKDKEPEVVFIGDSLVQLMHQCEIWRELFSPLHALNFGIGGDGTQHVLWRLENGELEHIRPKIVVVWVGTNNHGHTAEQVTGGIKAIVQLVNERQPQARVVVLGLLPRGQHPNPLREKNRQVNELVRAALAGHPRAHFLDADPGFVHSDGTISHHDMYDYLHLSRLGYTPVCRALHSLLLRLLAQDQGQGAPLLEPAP

Test [11] addresses Toll-like receptor 9 (Homo sapiens) (UniProt Q9NR96). The test is described as follows: TLR9-MyD88 association inhibitors, retest, confirmation, cell-based, CHO, BLA complementation, fluorescence, triplicate (AID 540250;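 active = mean inhibition across three repeats above about 21% taken from the earlier screen, limit read from the data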;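 also: blue over green emission ratio reports constitutive TLR9 MyD88 association via BLA complementation; 0% = DMSO vehicle wells and 100% = clavulanate BLA inhibitor wells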). To be noted: CCF4 FRET ratio, at 4.98 µM, active compounds read high.
Test [12] can be described thus: beta-lactamase reporter inhibitors in CHO cells, artefact control for TLR9-MyD88 binding inhibitor project, cell-based, fluorescence (AID 540251;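 active = mean inhibition above a 50% cutoff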;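 also: counterscreen of TLR9-MyD88 hits on CMV-driven BLA in CHO-K1 cells; 0% = DMSO alone and 100% = clavulanate blocking BLA; higher means less blue over green ratio so more BLA blockade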). The note with it: CHO-BLA cells, CCF4 FRET ratio, at 4.98 µM, active compounds read high.
A short description of test [13]: CHO cell viability loss – luminescence, single concentration, cytotoxicity control for TLR9-MyD88 binding inhibitor project (AID 588336; in the data active = inhibition above about 11%). To be noted: TLR9-MyD88 CHO cells cytotoxicity, at 4.98 µM, active compounds read high.
In test [14] the test system is transactivating tegument protein VP16 (Human herpesvirus 1). The test is described as follows: VP16 transactivation reporter inhibitors, counter-screen for SRC2 inhibitor project, cell-based, luminescence, single concentration (AID 652007; in the data active = inhibition above about 36%). The note with it: cell-based VP16 transactivation luciferase reporter, at 8.9 µM, active compounds read high.
In test [15] the target is Nuclear receptor coactivator 2 (Homo sapiens) (UniProt Q15596). Kind of test: SRC2 coactivator transcriptional activity inhibitors, confirmation, cell-based, luminescence, HEK293, triplicate (AID 652008;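 active = mean inhibition above 46.5%, the solvent-only control mean plus 3 SD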;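 also: 0% = DMSO-treated cells and 100% = Gossypol at 36 µM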). To be noted: HEK293 GAL4-SRC2 luciferase reporter, at 8.9 µM, active compounds read high.
Nuclear receptor coactivator 2 (Homo sapiens), sequence (Q15596 whole entry, looked up, the tested form may be a part): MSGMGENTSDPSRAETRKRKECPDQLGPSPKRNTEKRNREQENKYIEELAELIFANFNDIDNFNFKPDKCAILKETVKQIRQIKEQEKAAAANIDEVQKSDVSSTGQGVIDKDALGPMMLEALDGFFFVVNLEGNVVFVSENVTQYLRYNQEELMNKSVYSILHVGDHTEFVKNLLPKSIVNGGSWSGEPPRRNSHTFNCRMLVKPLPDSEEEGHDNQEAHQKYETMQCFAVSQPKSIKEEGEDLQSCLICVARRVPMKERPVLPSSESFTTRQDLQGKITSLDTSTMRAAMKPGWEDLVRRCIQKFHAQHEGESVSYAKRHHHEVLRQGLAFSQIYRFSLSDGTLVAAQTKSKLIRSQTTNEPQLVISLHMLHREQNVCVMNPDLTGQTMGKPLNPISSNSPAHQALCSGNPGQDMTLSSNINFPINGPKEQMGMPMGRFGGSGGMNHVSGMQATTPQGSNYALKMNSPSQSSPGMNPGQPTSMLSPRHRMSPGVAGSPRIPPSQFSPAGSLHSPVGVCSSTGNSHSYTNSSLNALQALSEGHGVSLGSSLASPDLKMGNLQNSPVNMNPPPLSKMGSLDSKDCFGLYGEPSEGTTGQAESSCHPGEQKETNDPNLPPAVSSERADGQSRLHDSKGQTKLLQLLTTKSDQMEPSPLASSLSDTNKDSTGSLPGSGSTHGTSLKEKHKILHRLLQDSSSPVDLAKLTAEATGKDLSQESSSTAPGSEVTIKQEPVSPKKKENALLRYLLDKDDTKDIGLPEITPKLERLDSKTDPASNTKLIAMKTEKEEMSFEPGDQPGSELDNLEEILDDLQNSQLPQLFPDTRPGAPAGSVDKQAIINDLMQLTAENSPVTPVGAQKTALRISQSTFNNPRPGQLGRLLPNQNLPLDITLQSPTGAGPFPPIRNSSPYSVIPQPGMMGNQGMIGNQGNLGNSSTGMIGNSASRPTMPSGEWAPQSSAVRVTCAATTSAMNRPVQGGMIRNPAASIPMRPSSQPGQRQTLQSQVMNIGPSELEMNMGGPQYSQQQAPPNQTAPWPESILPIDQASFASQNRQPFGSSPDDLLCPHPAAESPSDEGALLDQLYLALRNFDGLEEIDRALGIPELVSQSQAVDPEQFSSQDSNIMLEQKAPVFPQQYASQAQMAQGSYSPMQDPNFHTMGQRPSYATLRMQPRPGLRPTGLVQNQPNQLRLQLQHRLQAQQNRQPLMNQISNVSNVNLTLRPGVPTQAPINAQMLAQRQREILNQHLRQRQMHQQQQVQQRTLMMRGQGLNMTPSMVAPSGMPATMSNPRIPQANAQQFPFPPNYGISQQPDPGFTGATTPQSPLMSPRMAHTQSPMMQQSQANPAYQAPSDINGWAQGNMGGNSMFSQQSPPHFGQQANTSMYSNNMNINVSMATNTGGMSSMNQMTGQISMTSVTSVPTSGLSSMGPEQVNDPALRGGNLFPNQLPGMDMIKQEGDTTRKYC
A short description of test [16]: Gal4-VP16 luciferase reporter inhibitors, counter-screen for COUP-TFII antagonist project, cell-based, luminescence, HEK293 (AID 687007; in the data active = inhibition above about 13%). The note with it: at 8.5 µM, active compounds read high.
The target of test [17] is COUP transcription factor 2 (Homo sapiens) (UniProt P24468). Kind of test: NR2F2 transcriptional activity inhibitors, confirmation, cell-based, luciferase reporter, HEK293, triplicate (AID 687008;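 active = mean inhibition over three repeats above a set limit taken from the earlier primary screen, cut at about 38% in these data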;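 also: 100% = cells given the luciferase reporter alone without the COUP-TF2 vector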). To be noted: HEK293 NGFI-A luciferase reporter, luminescence; at 8.5 µM; active compounds read high.
COUP transcription factor 2 (Homo sapiens), sequence (P24468 whole entry, looked up, the tested form may be a part): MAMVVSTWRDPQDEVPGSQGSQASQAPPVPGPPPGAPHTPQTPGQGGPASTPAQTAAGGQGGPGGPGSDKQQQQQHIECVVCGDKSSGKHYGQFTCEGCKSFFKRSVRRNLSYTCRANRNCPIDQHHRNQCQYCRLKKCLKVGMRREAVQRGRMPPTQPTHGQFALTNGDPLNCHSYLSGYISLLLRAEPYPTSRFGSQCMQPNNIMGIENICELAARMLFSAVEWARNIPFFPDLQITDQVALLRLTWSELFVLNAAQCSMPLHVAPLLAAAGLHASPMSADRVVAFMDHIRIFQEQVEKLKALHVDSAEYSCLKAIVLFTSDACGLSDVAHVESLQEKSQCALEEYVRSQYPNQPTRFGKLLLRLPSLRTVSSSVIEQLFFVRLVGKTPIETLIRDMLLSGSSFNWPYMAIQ
Test [18] addresses Oxysterols receptor LXR-beta (Homo sapiens) (UniProt P55055). Kind of test: LXR agonists, Gal4 luciferase reporter, confirmation, counter-screen for hcDAF-12 agonist project, cell-based, luminescence, HEK293, H. contortus campaign (AID 743027;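 active = mean percent activation of the reporter above a cutoff set as the average over tested compounds plus their standard deviation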). The note with it: HEK293 Gal4-LXR tk-luc reporter, 24 h, at 6.8 µM, active compounds read high, normalized: DMSO 0%, positive control 100%.
For test [19], the system named is Nuclear hormone receptor DAF-12 (Haemonchus contortus). The test is described as follows: H. contortus DAF-12 receptor agonists, confirmation, cell-based, luminescence, HEK293, lit1-tk-luc, triplicate (AID 743032;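 active = mean activation across triplicate tests above the threshold derived from the earlier primary screen, cut at about 5.5% in these data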;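 also: 0% = DMSO only wells and 100% = 3 µM Δ7-dafachronic acid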). The note with it: HEK293 hcDAF-12 lit1-tk-luc reporter, at 6.8 µM, active compounds read high, % of Δ7-dafachronic acid response.
For test [20], the target named is Bcl-2-like protein 1 (Homo sapiens) (UniProt Q07817). Kind of test: Bcl-xL inhibitors blocking Bim BH3 binding, confirmation, counter-screen for MCL1 inhibitor project, biochemical, fluorescence polarization (AID 2166;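 active = inhibition above a cutoff equal to the mean inhibition of all tested compounds plus 3 SD, cut at about 30% in these data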). To be noted: GST-Bcl-xL / FITC-Bim BH3 peptide FP binding; at 10.9 µM; active compounds read high.
Bcl-2-like protein 1 (Homo sapiens), sequence (Q07817 whole entry, looked up): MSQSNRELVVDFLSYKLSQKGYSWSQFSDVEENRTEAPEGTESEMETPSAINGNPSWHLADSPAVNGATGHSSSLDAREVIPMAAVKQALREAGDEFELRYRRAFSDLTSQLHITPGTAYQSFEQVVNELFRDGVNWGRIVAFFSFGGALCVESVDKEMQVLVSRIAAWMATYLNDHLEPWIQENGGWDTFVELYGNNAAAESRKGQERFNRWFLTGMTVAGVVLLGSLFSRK
Test [21] concerns the target Induced myeloid leukemia cell differentiation protein Mcl-1 (Homo sapiens) (UniProt Q07820). Kind of test: inhibitors of MCL1 binding to BIM-BH3, confirmation, biochemical, fluorescence polarization, triplicate (AID 2168).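 Also: 0% = DMSO wells and 100% = unlabeled Bim-BH3 control peptide.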 To be noted: GST-MCL1 / FITC-Bim-BH3 fluorescence polarization; at 10.9 µM; active compounds read high.
Test [22] concerns the target Lytic switch protein BZLF1 (Epstein-Barr virus (strain B95-8)) (UniProt P03206). Kind of test: EBV Zta binding to ZRE DNA, inhibitors, confirmation, biochemical, fluorescence polarization, triplicate (AID 2361;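 active = mean inhibition across triplicate runs above the hit threshold derived for the original primary screen, cut at about 33% in these data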;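 also: 0% = Zta with DMSO and 100% = wells lacking Zta protein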). To be noted: at 11.1 µM, active compounds read high.
Test [23] concerns Epstein-Barr virus nuclear antigen 1 (EBNA-1), Human herpesvirus 4. The test is described as follows: EBNA-1 DNA-binding inhibition, counter-screen for ZTA inhibitor project, biochemical, fluorescence polarization (AID 2362; call rule not given here). To be noted: at 14.8 µM, active compounds read high.
For test [24], the target named is Insulin-degrading enzyme (Homo sapiens) (UniProt P14735). The test is described as follows: human IDE inhibitors in live cells, confirmation, fluorescence polarization, HEK cells, FAbetaB substrate (AID 435028;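 active = mean inhibition across triplicate wells above the cutoff set by the earlier primary insulin-degrading enzyme screen, cut at about 16% in these data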;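 also: 0% = DMSO wells and 100% = 60 µM reference IDE inhibitor Ii1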). The note with it: FAbetaB cleavage, at 5.59 µM, active compounds read high.
A short description of test [25]: cytotoxicity in HEK cells, cytotoxicity control for IDE inhibitor project, cell-based, luminescence (AID 449730; in the data active = inhibition above about 22%;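 also: 0% = vehicle wells and 100% = reference cytotoxic drug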). To be noted: HEK293 cytotoxicity, ATP luminescence; at 5.59 µM; active compounds read high.

Values without a mark were called inactive. The list shows a part of the results. Activity calls are given as the source filed them.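 The calls were made as follows, unless noted: active = inhibition above the average of all tested compounds plus 3 SD (cut at about 40% in these data); inactive = the rest.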

Induced myeloid leukemia cell differentiation protein Mcl-1 (Homo sapiens), sequence (Q07820 whole entry, looked up): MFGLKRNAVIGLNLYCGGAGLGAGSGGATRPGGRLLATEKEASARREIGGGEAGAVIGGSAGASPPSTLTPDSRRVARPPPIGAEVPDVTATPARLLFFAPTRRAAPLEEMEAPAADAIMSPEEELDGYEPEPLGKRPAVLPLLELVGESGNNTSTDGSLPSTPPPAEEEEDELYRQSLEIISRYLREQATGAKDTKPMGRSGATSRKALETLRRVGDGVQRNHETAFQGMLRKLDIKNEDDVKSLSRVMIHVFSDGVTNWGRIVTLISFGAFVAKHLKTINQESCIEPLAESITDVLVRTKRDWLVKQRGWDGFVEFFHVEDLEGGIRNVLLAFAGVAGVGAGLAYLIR
Toll-like receptor 9 (Homo sapiens), sequence (Q9NR96 whole entry, looked up): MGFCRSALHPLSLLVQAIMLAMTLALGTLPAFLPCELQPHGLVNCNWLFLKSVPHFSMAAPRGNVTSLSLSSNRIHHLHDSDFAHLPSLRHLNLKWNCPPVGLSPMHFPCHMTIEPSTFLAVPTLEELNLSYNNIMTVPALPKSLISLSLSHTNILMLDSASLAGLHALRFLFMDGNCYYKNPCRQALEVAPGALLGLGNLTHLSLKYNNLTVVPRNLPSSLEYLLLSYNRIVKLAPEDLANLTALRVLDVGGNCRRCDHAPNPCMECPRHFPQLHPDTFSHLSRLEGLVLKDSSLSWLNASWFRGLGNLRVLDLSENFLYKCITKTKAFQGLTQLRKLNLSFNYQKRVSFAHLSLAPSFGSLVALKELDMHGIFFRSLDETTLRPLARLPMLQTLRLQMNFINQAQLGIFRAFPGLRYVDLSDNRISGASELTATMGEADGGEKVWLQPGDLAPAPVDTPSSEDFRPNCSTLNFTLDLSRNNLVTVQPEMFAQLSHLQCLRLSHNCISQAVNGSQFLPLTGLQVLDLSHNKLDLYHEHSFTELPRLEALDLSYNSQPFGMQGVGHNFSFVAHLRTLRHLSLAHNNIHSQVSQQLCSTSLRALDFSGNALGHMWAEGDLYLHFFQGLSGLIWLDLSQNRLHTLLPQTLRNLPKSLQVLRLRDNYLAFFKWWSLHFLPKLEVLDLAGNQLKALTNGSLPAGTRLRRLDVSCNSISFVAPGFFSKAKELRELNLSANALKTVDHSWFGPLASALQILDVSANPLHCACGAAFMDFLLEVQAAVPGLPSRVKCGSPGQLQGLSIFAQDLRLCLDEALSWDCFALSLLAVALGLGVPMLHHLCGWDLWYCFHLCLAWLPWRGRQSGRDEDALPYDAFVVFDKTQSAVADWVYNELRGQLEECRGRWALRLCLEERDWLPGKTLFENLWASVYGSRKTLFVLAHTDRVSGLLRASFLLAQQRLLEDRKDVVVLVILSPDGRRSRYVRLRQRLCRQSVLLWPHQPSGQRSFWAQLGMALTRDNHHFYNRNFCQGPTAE
Lytic switch protein BZLF1 (Epstein-Barr virus (strain B95-8)), sequence (P03206 whole entry, looked up): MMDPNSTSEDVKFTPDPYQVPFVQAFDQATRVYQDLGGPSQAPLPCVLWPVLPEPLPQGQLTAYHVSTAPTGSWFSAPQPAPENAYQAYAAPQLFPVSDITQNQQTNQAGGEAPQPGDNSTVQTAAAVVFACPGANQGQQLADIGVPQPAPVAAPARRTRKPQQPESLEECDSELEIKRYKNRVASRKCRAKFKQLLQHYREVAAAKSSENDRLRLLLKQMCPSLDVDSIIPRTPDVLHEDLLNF

The inhibition is the relative decrease from the control value, in per cent. With `O=C(Nc1ccccc1)c1nnsc1S(=O)(=O)c1ccc(Cl)cc1`, the inhibition in [1] is 45.8% (active); in test [2], 66.7% (active); in test [3] it was 116% (active); in [4], 37.5%; in test [5], 65.2% (active); in test [6], 10.3%.
`COCCNC(=O)Nc1ccc2nc(-c3ccco3)c(-c3ccco3)nc2c1`: the activation (reported as inhibition) in [7] is -0.99%. The inhibition in test [8] was 1.02%; in test [9], -6.1%.
Turning to `O=C(CCn1c(SCC(=O)c2ccccc2)nc2ccccc2c1=O)NCc1ccc(F)cc1`, in test [8], the inhibition is -0.06%.
Take `O=C(N/N=C/c1sc(N2CCCCC2)nc1-c1cccs1)c1cccnc1`: the inhibition in test [10] is 12.7%.
For `Cc1cccc2cc3c(N)c(C(=O)N4CCCc5ccccc54)sc3nc12`, the figures for the inhibition in test [11], in test [12] and in test [13] were 15.4%, 12.7% and 33.7% (active), respectively.
Consider `Cc1ccc(-c2cn3cc(C)ccc3n2)cc1`, for which the inhibition is 45.9% (active) in test [14], 69.2% (active) in [15], 20.1% (active) in test [16] and 43.9% (active) in test [17].
`Nc1ccc2nn(-c3ccc(Cl)cc3)nc2c1`: the activation in [18] is 1.78%; in [19] it was 9.23% (active).
Consider `COC(=O)[C@H]1[C@H]2C[C@H]3c4[nH]c5ccccc5c4CCN3C[C@@H]2CC[C@@H]1O`, for which the inhibition in test [20] is 88.6% (active); in [21] it was 112% (active); in [22] it was 22.7%; in [23], -1.66%.
On to `COc1ccc(C2C=C(c3ccc(Br)cc3)Nc3nc(NS(C)(=O)=O)nn32)cc1` (configuration not stated), for which the inhibition is 133% (active) in test [20] and 167% (active) in test [21].
Regarding `Cc1ccc(C(=O)NC(=S)Nc2ccc(N3CCOCC3)cc2)cc1`, the inhibition in test [20] is 8.63%; in test [21] it was 8.72%.
On to `C=CCOc1cccc(C2C(C(=O)c3ccc(C)o3)=C(O)C(=O)N2c2nnc(C)s2)c1` (configuration not stated), for which the inhibition in test [20] is 70.1% (active); in test [21], 80.5% (active); in [24] it was 6.36%; in test [25], 5.97%.

For the origin of these results see PubChem BioAssay.
